Most compounds without a hit are left out; they make up all but 6.2% or so of the library.
HT1080NT lethal – kills 2HG-producing HT-1080-NT fibrosarcoma cells | Potency, µM (series often up to 46.1 µM), for the others: at the highest dose activity, negative = less viability, hits mostly cytotoxic | actives 1.6% (n = 360,000) | HT-1080-NT fibrosarcoma viability, CellTiter-Glo ATP luminescence, 48 h;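 further: NT is the 2HG producing partner of a matched IDH1 knockdown line; 0% = DMSO-treated cells and -100% = media-only wells without cells; nearly all actives have a fitted effect of over 55% in size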
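HT-1080-NT fibrosarcoma cells (2HG-overproducing), 750 cells/well in RPMI with 5% FBS, dosed after 2 h and incubated 48 h at 37C. CellTiter-Glo luminescence normalized to DMSO and no-cell wells; concentration-response curves fitted and classed.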
KB-3-1 cytotox – KB-3-1 parental cell cytotoxicity | Potency, µM (series often up to 46.1 µM), usual class: cytotoxic | AID 1347075 | actives 1.4% (n = 400,000) | KB-3-1 viability, CellTiter-Glo ATP luminescence, 72 h; further: on the % scale 0 is the no-effect control and ±100 the full control effect; nearly all actives have a fitted effect of over 60% in size
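Screening of KB-3-1 cells (DMEM, 10% FBS, phenol-red free) ran from lowest to highest compound concentration; after 72 h at 37 °C viability was read luminescently and curves fitted.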
S2 tox – cell viability loss in ATXN counter-screen; S2 cells (HEK-293 line with an ATXN2-luciferase reporter) viability, CellTiter-Fluor protease fluorescence, 24 h; Potency, µM (series often up to 56.7 µM), actives largely listed as cytotoxic; actives 0.49% (n = 400,000); AID 651635; further: nearly all actives have a fitted effect of over 40% in size
ATXN2 expr inh – reduces ATXN2 reporter expression in HEK-293 cells | HEK-293 ATXN2-luciferase reporter, luminescence, 24 h | Potency, µM (doses to about 57 µM), without a hit: at the highest dose activity change, negative = inhibition, hits mostly inhibitors | actives 0.72% (n = 360,000); further: on the % scale 0 is the no-effect control and ±100 the full control effect; nearly all actives have a fitted effect of over 55% in size
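ATXN2-luciferase reporter cells (luciferase flanked by upstream and downstream ATXN2 gene portions) were treated 24 h at 37 °C with compounds at up to 57 uM. SteadyGlo luminescence gave expression; GF-AFC fluorescence gave viability.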
HT1080 IDH1KD tx – kills HT-1080 cells with IDH1 knockdown; HT-1080 IDH1 knockdown viability, ATP luminescence, 48 h; actives 2% (n = 360,000); Potency, µM (doses to about 46.1 µM), for inactives: at the top dose activity, negative = toxicity, actives largely listed as cytotoxic;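 further: 0% = DMSO wells and -100% = cell-free medium wells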
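Assay cells: HT-1080 with IDH1 knockdown, 750 per well, RPMI/5% FBS. Exposure: 48 h at 37 °C following 2 h pre-incubation. Read: CellTiter-Glo luminescence; fitted concentration-response, curve class assigned.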
KB-V1 MDR tox – kills drug-selected multidrug resistant KB-V1 cells. actives 3.4% (n = 400,000). Potency, µM (top dose mostly 46.1 µM), most hits filed as cytotoxic. AID 1347076. KB-V1 MDR cells viability, CellTiter-Glo, 72 h; further: on the % scale 0 is the no-effect control and ±100 the full control effect; nearly all actives have a fitted effect of over 60% in size
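qHTS viability screen in drug-selected KB-V1 MDR cells: 72 h compound treatment at 37 degrees C, ATP luminescence end point.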
* = called active by the depositor; i = inactive; ? = inconclusive; · = no result given; ! = a repeat was not active; [ ] = remark or other dose. The call rests on the fitted dose curve; in most records, active means well fitted curve in the direction sought with a large enough effect; inconclusive means small, poorly fitted or top-dose-only effect, or another doubt; inactive means no such curve, though single readings can be large; an effect the other way counts as inactive or inconclusive. Potency means the concentration at half of the fitted maximal effect.

SMILES | HT1080NT lethal | KB-3-1 cytotox | S2 tox | ATXN2 expr inh | HT1080 IDH1KD tx | KB-V1 MDR tox
COc1ccc(NC(=O)c2cccc3c(=O)c4c([nH]c23)CCCC4)cc1 | · | i | i | -3.7% | · | i
CCOc1ccc(NC(=O)c2ccc3c(SCC(=O)O)c4c(nc3c2)CCC4)cc1 | · | i | i | 7.5% | · | i
COCc1c(C(=O)N2CCC(N(C)C)C2)cnn1-c1ncc2c(n1)-c1ccccc1CCC2 (centres undefined) | · | · | i | · | · | ·
CCC1(c2ccccc2)NC(=O)N(CC(=O)N2CCc3ccccc32)C1=O (centres undefined) | -1.1% | i | ? | -21.6% | -0.1% | 11.6µM*
CCOc1ccccc1C1C2=C(COC2=O)Nc2cc3c(cc21)OCO3 (centres undefined) | 1.16µM* | 1.16µM* | ? | 19.9% | 0.651µM* | 3.66µM*
COc1cccc(Nc2nc(C(N)CC(C)C)cs2)n1 (centres undefined) | ? | i | ? | -1.9% | 16.4µM* | i
Cn1c(SCCCC(=O)c2ccc(F)cc2)nnc1-c1ccncc1 | 3.0% | i | i | -9.8% | 4.8% | i
CC(=O)N1c2nc(C(C)C)nn2C2(CCCCC2)[C@@H]2CCCC[C@@H]21 | · | i | ? | -21.1% | · | i
COc1ccccc1NC(=O)Nc1cnccn1 | 14.3% | ? | i | 2.0% | 14.4% | 4.11µM*
Cc1cccc(OCC(=O)OCc2cc(=O)n3nc(C4CC4)sc3n2)c1 | · | i | i | -1.0% | · | ?
CCCCC(=O)Nc1cccc(NC(=S)NC(=O)C(C)C)c1 | 3.1% | i | i | -8.7% | 5.0% | 20.6µM*
Cc1ccc(C2Nc3ccc4ccccc4c3C3=C2C(=O)CC(C)(C)C3)o1 (centres undefined) | -17.9% | i | i | 10.8% | ? | 10.3µM*
Cc1ncc(CO)c2c1Oc1nc(-c3ccccc3F)nc(SCC(=O)N(C)c3ccccc3)c1C2 | ? | i | 17.8µM* | ? | 20.6µM* | ?
O=C(NC1CCCCC1)N1CCC(c2nc(-c3ccc(S(=O)(=O)N4CCCC4)cc3)no2)CC1 | -0.8% | 8.2µM* | i | ? | -0.7% | 2.59µM*
CCOC(=O)c1cc(-c2ccccc2)n(CCCC(=O)Nc2cc(C)ccc2OC)c1C | · | i | · | · | · | i
Cc1ccccc1Cc1c(C)nc2c(C(=O)NCc3ccc4c(c3)OCO4)cnn2c1C | -10.9% | i | i | -16.5% | 2.0% | 18.4µM*
NC(=O)Cn1c(=O)n(-c2ccc(F)c(Cl)c2)c(=O)c2sc3ccccc3c21 | · | i | i | 0.8% | · | i
CC(NC(=O)C1CCOCC1)c1nnc2n1CCN(Cc1ccc(F)cc1)CC2 (centres undefined) | · | · | i | · | · | ·
O=C(CN1CCN(Cc2ccc(Cl)cc2)C1=O)NCCCN1CCN(c2ccc(F)cc2)CC1 | ? | ? | i | -35.5% | 15.8µM* | i
Cn1c(NCCc2ccncc2)nc2cc(-c3cccc(C(F)(F)F)c3)sc2c1=O | 1.6% | i | i | 16.6% | -18.9% | i
COc1ccc(-c2nc(NC(=O)c3cc(C(C)(C)C)nn3C)sc2C)cc1 | 15.8µM* | i | i | -23.3% | ? | 2.31µM*
Oc1cccc(Nc2nc(NCC3CCCO3)c3ccccc3n2)c1 (centres undefined) | ? | ? | ? | -21.8% | -22.6% | 18.4µM*
CN(C)c1cccc(-c2nnc(N3CCC(C(N)=O)CC3)s2)c1 | · | i | · | · | · | i
COc1cc2cc(C#N)c(SCC(=O)OC(C)C)nc2cc1OC | · | i | · | · | · | i

Source: PubChem
